Experimental data published in the supplement of paper PMC10849652.
Targets with a hit are over-represented here; the source holds about 7,900 in all. About 0.6% of all pairs of compound and target were hits.

Tests used:
Assay in all cases: log2 fold change, soluble protein after heating vs DMSO (PISA); higher = thermal stabilisation; K562 cells, 10 uM, 30 min; active = over 0.2 and 3.5 SD of the protein, either way, in both replicates (recomputed)
IRAK-1-4 Inhibitor I = compound: C1COCCN1CCN2C3=CC=CC=C3N=C2NC(=O)C4=CC(=CC=C4)[N+](=O)[O-] [IRAK-1-4 Inhibitor I]
How it was run: (§1)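 Soluble protein was quantified by TMTpro 16plex LC-MS/MS after channel sums were equalised. It was obtained as the supernatant after 21,000xg for 90 min from pooled aliquots of K562 cells (2×10^6 cells/mL, 10 μM compound, 30 min) heated for 3 min across 48°C-58°C and extracted in PBS with 0.5% NP-40 at 4°C. Thermal stability values are relative to control samples and come from duplicates. They are given as log2 fold changes.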

ibrutinib = compound: C=CC(=O)N1CCC[C@@H](n2nc(-c3ccc(Oc4ccccc4)cc3)c3c(N)ncnc32)C1 [ibrutinib]
How it was run: as §1

[1] = compound: CC(=O)c1cnc2ccc(-c3cc(Cl)c(O)c(Cl)c3)nc2c1N[C@H]1CC[C@H](CN(C)C)CC1
How it was run: as §1

ralimetinib = compound: CC(C)(C)Cn1c(N)nc2ccc(-c3[nH]c(C(C)(C)C)nc3-c3ccc(F)cc3)nc21 [ralimetinib]
How it was run: as §1

[2] = compound: CC(C)(O)CC(=O)NCCn1ccc2ncnc(Nc3ccc(Oc4cccc(C(F)(F)F)c4)c(Cl)c3)c21
How it was run: as §1

[3] = compound: CC(C)C1=C2N=C(C=C(N2N=C1)NCC3=CC=CC=C3)NCCCCCCN
How it was run: as §1

[4] = compound: CC(C)C[C@@H](C=O)NC(=O)[C@H](CC(C)C)NC(=O)[C@H](CC(C)C)NC(=O)OCc1ccccc1
How it was run: as §1

pinometostat = compound: CC(C)N(C[C@H]1O[C@@H](n2cnc3c(N)ncnc32)[C@H](O)[C@@H]1O)[C@H]1C[C@@H](CCc2nc3cc(C(C)(C)C)ccc3[nH]2)C1 [pinometostat]
How it was run: as §1

[5] = compound: CC1=C(C(CC(=O)N1)C2=CC=C(C=C2)C(F)(F)F)C(=O)NC3=C(C=C4C(=C3)C=NN4)F
How it was run: as §1

[6] = compound: CC1=C(C2=C(C=C1)C(=O)C3=CC=CC=C3N2CCCN)C
How it was run: as §1

[7] = compound: CC1=C(C=C(C=C1)NC(=O)C2=CC(=CC=C2)C(C)(C)C#N)NC3=CC4=C(C=C3)N=CN(C4=O)C
How it was run: as §1

[8] = compound: CC1=C(C=C(C=C1)NC(=O)C2=CC(=CC=C2)N(C)C)NC(=O)C3=CC=C(C=C3)O
How it was run: as §1

[9] = compound: CC1=CC=C(C=C1)SC2=C3C=C(SC3=CN=C2)C(=O)N
How it was run: as §1

[10] = compound: CC1=NC(=CC=C1)C2=C(N=C(N2)C(C)(C)C)C3=CC4=NC=CN=C4C=C3
How it was run: as §1

Nexturastat A = compound: CCCCN(Cc1ccc(C(=O)NO)cc1)C(=O)Nc1ccccc1 [Nexturastat A]
How it was run: as §1

vemurafenib = compound: CCCS(=O)(=O)Nc1ccc(F)c(C(=O)c2c[nH]c3ncc(-c4ccc(Cl)cc4)cc23)c1F [vemurafenib]
How it was run: as §1

[11] = compound: CCCS(=O)(=O)Nc1ccc(F)c(C(=O)c2c[nH]c3ncc(Cl)cc23)c1F
How it was run: as §1

[12] = compound: CCCc1cc(C)[nH]c(=O)c1CNC(=O)c1cc(-c2ccnc(N3CCN(C)CC3)c2)cc2c1cnn2C(C)C
How it was run: as §1

givinostat = compound: CCN(CC)Cc1ccc2cc(COC(=O)Nc3ccc(C(=O)NO)cc3)ccc2c1 [givinostat]
How it was run: as §1

barasertib = compound: CCN(CCCOc1ccc2c(Nc3cc(CC(=O)Nc4cccc(F)c4)[nH]n3)ncnc2c1)CCOP(=O)(O)O [barasertib]
How it was run: as §1

Measured: log2 fold change

MORF4L2 (UniProt Q15014)
UniProt Q15014, sequence (Q15014 whole entry, looked up): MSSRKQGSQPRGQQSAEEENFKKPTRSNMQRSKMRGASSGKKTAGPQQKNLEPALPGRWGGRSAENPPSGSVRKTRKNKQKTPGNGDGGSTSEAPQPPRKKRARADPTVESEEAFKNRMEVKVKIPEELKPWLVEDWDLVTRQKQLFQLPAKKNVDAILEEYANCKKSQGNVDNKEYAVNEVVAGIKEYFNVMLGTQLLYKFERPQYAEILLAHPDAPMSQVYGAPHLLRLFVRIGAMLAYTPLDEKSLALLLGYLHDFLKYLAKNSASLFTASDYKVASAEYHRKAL
inactive: IRAK-1-4 Inhibitor I -0.116 | ibrutinib 0.04 | [1] 0.047 | ralimetinib -0.01 | [2] 0.039 | [3] 0.052 | [4] 0.271 | pinometostat 0.092 | [5] 0.028 | [6] 0.005 | [7] -0.004 | [8] -0.061 | [9] -0.015 | [10] -0.083 | Nexturastat A 0.129 | vemurafenib 0.009 | [11] 0.036 | [12] 0.038 | givinostat -0.007 | barasertib -0.03

NARS2 (UniProt Q96I59)
UniProt Q96I59, sequence (Q96I59 whole entry, looked up): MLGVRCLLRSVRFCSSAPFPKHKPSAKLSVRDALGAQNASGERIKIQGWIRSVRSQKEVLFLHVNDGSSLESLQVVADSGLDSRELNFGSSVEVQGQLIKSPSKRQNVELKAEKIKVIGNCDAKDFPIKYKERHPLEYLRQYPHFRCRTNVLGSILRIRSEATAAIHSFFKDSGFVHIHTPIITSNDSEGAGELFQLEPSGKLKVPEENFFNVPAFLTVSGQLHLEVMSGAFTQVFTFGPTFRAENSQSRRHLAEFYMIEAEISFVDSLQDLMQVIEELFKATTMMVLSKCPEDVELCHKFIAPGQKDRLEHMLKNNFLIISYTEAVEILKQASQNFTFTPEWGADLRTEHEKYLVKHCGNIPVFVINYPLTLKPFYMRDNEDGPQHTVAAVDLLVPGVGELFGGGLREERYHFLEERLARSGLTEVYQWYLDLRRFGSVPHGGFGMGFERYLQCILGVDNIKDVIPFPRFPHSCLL
inactive: IRAK-1-4 Inhibitor I 0.044 | ibrutinib 0.03 | [1] 0.034 | ralimetinib -0.034 | [2] -0.121 | [4] -0.019 | pinometostat -0.019 | [5] -0.002 | [6] -0.006 | [7] -0.016 | [8] 0.002 | [9] -0.011 | [10] 0.019 | Nexturastat A -0.071 | vemurafenib -0.01 | [11] 0.038 | [12] -0.033 | givinostat -0.076 | barasertib 0.002
active: [3] -0.31

MRPS21 (UniProt P82921)
inactive: IRAK-1-4 Inhibitor I -0.143 | ibrutinib 0.029 | [1] 0.172 | ralimetinib -0.038 | [2] -0.069 | [3] 0.063 | [4] 0.063 | pinometostat 0.052 | [5] -0.091 | [6] -0.207 | [7] 0.015 | [8] -0.059 | [9] 0.215 | [10] 0.107 | Nexturastat A 0.093 | vemurafenib 0.079 | [11] 0.132 | [12] -0.018 | givinostat -0.016 | barasertib -0.156

NEU1 (UniProt Q99519)
inactive: IRAK-1-4 Inhibitor I -0.136 | ibrutinib -0.069 | [1] -0.175 | ralimetinib 0.05 | [2] 0.018 | [4] 0.166 | pinometostat -0.021 | [5] 0.049 | [6] -0.131 | [7] 0.031 | [8] -0.048 | [9] 0.029 | [10] 0.118 | Nexturastat A 0.068 | vemurafenib -0.002 | [11] -0.008 | [12] 0.057 | givinostat 0.036 | barasertib 0.059
active: [3] -0.379

NPEPPS (UniProt P55786)
UniProt P55786, sequence (P55786 whole entry, looked up): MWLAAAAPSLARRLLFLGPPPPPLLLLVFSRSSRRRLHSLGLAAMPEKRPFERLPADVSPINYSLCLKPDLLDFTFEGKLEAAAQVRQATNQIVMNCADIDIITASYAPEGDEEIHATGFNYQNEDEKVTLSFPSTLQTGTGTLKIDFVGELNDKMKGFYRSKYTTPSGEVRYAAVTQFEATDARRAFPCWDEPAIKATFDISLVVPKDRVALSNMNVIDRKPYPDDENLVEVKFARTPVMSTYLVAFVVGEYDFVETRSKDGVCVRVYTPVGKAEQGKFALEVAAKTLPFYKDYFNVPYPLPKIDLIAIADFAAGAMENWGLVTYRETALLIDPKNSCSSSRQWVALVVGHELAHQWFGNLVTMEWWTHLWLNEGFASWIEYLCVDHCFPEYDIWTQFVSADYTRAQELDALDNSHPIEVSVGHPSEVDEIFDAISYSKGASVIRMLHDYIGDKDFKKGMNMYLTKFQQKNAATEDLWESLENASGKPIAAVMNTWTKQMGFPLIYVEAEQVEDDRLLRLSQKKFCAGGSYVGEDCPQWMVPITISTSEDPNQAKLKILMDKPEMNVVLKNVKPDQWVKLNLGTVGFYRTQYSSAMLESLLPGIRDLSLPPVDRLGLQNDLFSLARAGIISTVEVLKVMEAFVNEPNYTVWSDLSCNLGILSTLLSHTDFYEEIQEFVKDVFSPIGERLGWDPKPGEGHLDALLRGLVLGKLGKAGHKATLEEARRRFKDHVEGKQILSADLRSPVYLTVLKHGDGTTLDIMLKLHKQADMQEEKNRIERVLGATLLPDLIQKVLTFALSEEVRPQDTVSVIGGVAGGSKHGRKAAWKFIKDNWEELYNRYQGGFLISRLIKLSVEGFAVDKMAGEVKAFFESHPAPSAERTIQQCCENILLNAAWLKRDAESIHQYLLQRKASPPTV
active: [3] 0.254
inactive: IRAK-1-4 Inhibitor I 0.039 | ibrutinib 0 | [1] -0.013 | ralimetinib 0.021 | [2] -0.117 | [4] -0.035 | pinometostat -0.026 | [5] -0.01 | [6] 0.045 | [7] 0.079 | [8] -0.012 | [9] -0.004 | [10] 0.018 | Nexturastat A -0.017 | vemurafenib -0.022 | [11] 0.003 | [12] 0.009 | givinostat -0.02 | barasertib 0.008

NUP160 (UniProt Q12769)
UniProt Q12769, sequence (Q12769 whole entry, looked up): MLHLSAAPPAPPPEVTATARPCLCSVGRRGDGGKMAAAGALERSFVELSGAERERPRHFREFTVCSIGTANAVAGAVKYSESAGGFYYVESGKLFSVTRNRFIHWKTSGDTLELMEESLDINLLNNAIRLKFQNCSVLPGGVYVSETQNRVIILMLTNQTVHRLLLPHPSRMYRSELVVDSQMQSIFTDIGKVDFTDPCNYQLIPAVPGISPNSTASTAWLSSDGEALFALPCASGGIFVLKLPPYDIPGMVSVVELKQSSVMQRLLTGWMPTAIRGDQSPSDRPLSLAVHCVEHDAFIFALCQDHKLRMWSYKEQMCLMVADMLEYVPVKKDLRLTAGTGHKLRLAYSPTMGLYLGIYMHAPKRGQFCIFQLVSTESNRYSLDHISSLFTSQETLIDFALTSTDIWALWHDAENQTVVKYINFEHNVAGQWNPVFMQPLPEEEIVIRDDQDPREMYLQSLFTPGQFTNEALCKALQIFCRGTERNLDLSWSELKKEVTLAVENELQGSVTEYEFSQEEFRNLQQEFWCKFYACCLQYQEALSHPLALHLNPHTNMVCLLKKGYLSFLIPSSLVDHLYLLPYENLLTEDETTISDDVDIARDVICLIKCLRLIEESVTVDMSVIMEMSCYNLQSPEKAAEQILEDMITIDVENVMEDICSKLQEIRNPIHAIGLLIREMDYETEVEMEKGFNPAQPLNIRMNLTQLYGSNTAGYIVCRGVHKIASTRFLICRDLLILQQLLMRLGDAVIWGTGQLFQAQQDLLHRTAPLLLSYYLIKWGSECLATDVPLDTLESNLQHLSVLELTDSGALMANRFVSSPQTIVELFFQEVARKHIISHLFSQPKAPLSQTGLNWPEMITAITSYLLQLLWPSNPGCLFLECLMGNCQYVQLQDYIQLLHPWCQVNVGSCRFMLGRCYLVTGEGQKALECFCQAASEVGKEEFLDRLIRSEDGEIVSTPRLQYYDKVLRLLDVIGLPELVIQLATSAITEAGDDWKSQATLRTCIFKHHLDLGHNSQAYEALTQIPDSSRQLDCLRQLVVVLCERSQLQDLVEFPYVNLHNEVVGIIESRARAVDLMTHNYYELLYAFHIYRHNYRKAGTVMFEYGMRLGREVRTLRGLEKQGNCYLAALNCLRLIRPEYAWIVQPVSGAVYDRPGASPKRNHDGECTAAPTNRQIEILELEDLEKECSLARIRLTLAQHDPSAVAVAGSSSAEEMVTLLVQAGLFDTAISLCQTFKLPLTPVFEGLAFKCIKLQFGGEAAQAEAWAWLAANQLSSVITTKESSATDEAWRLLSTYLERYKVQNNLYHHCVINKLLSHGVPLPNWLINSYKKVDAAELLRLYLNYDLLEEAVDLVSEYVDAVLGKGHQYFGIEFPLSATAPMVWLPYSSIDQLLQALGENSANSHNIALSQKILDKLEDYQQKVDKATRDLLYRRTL
inactive: IRAK-1-4 Inhibitor I -0.03 | ibrutinib -0.041 | [1] -0.13 | ralimetinib -0.002 | [2] -0.032 | [3] -0.137 | [4] -0.01 | pinometostat 0.058 | [5] 0.001 | [6] -0.012 | [7] 0.006 | [8] 0.037 | [9] 0.023 | [10] 0.017 | Nexturastat A -0.037 | vemurafenib -0.01 | [11] 0.083 | [12] 0.002 | givinostat 0.018 | barasertib 0.062

NDUFS8 (UniProt O00217)
UniProt O00217, sequence (O00217 whole entry, looked up): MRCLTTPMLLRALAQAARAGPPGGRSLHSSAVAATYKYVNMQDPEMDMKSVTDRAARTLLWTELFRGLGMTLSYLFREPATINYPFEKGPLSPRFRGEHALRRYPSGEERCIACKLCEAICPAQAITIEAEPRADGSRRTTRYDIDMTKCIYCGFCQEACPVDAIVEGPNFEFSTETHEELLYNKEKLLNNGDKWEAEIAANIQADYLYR
inactive: IRAK-1-4 Inhibitor I 0.087 | ibrutinib 0.034 | [1] -0.02 | ralimetinib -0.083 | [2] -0.099 | [3] -0.145 | [4] 0.017 | pinometostat 0.005 | [5] 0.034 | [6] 0.075 | [7] 0.02 | [8] 0 | [9] 0.03 | [10] 0.018 | Nexturastat A -0.136 | vemurafenib 0.02 | [11] -0.006 | [12] -0.092 | givinostat -0.014 | barasertib -0.004

NDUFA12 (UniProt Q9UI09)
UniProt Q9UI09, sequence (Q9UI09 whole entry, looked up): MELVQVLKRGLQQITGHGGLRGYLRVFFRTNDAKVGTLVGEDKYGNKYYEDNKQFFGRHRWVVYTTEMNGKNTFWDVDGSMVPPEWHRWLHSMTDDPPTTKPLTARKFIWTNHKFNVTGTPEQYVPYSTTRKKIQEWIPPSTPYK
active: [3] -0.31
inactive: IRAK-1-4 Inhibitor I 0.05 | ibrutinib -0.078 | [1] -0.04 | ralimetinib -0.043 | [2] -0.128 | [4] 0.021 | pinometostat -0.06 | [5] -0.012 | [6] 0.122 | [7] 0.022 | [8] -0.1 | [9] 0.014 | [10] -0.028 | Nexturastat A -0.027 | vemurafenib 0.039 | [11] 0.03 | [12] -0.044 | givinostat 0.114 | barasertib 0.056

NAA11 (UniProt Q9BSU3)
UniProt Q9BSU3, sequence (Q9BSU3 whole entry, looked up): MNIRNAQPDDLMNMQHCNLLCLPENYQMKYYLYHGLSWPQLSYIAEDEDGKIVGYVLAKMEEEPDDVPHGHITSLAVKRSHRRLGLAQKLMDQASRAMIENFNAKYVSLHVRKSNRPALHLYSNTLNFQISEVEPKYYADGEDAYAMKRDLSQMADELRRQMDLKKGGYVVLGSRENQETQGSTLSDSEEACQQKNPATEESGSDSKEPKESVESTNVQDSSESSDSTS
inactive: IRAK-1-4 Inhibitor I 0.035 | ibrutinib 0.049 | [1] -0.102 | ralimetinib -0.024 | [2] -0.042 | [3] -0.075 | [4] 0.072 | pinometostat -0.131 | [5] -0.007 | [6] 0 | [7] -0.375 | [8] 0.006 | [9] 0.06 | [10] 0.021 | Nexturastat A -0.016 | vemurafenib 0.145 | [11] -0.067 | [12] 0.047 | givinostat 0 | barasertib -0.027
